PubChem BioAssay (EPA / NIEHS)
Records with an inconclusive call do not appear. Activity calls are given as the source filed them. The calls were made as follows: active = hit-call score of the fitted dose curve at least 0.9, where 1 is the maximum; inconclusive = response in the unintended direction; inactive = score below 0.9.

Experiments:
[1] = ATG_XTT_Cytotoxicity: Cytotoxicity Assessment in the Attagene TRANS-FACTORIAL HepG2 Assay (AID 2283584)
Summary of the method: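 XTT readout of cell number in transfected HepG2 cells, 24 h post-dosing; DMSO serves as negative control and baseline, with activity taken as loss of viability signal.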

[2] = TOX21_p53_BLA_p2_viability: Viability Assessment in the Tox21 HCT-116 p53 Agonism Beta-lactamase Assay, Phase 2 (AID 2283591);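 also: actives lower the ATP signal meaning cytotoxicity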
Summary of the method: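 HCT-116 p53-bla cells (4000/well) rested 5 h at 37C, then received compounds in DMSO (217-fold dilution) for 16 h at 37C, 5% CO2. After the CCF4 read, CellTiter-Glo was added; ATP luminescence was read after 30 min at room temperature.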

[3] = TOX21_p53_BLA_p3_viability: Viability Assessment in the Tox21 HCT-116 p53 Agonism Beta-lactamase Assay, Phase 3 (AID 2283593);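 also: cells exposed to compound for 16 h before reading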
Summary of the method: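 HCT-116 cells (4000/well) rested 5 h at 37C, then got DMSO compounds by pin tool (217-fold dilution) for 16 h at 37C, 5% CO2. After the bla read, CellTiter-Glo was added and luminescence read at 30 min, room temperature.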

[4] = molecular target: Cellular tumor antigen p53 (Homo sapiens) (UniProt P04637); assay: TOX21_p53_BLA_p2_ratio: Tox21 HCT-116 p53 Agonism Beta-lactamase Assay, Ratio, Phase 2 (AID 2283592)
Summary of the method: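 Readout: blue/green (460/530 nm) FRET emission ratio after 2 h CCF4-AM loading at room temperature, excitation 405 nm. HCT116 p53 bla cells, 16 h compound exposure at 37C, 5% CO2; agonist direction fitted against DMSO baseline.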

Sequence of Cellular tumor antigen p53 (Homo sapiens) (P04637 whole entry, looked up): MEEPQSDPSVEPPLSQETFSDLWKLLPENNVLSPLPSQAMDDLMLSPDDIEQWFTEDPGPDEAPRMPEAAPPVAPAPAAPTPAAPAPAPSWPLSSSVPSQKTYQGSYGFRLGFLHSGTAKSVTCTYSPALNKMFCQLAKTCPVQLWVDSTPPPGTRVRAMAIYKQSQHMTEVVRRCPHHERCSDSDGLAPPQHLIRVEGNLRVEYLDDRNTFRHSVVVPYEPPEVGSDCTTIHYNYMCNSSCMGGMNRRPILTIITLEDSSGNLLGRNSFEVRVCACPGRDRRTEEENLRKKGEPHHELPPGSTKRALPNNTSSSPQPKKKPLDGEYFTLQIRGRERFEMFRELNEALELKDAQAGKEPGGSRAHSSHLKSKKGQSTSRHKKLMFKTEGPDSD

## CSc1nc(NC2CC2)nc(NC(C)(C)C)n1
[1]
  outcome: inactive
[2]
  outcome: inactive
[3]
  outcome: inactive

## COc1cc(C=O)ccc1OC(=O)C(C)C
[1]
  outcome: inactive
[4]
  outcome: inactive

## Cc1ccc(C=O)s1
[1]
  outcome: inactive
[4]
  outcome: inactive

## CC[C@]12CCCN3CCc4c(n(c5ccccc45)[C@@](O)(C(=O)OC)C1)[C@@H]32
[1]
  outcome: inactive
[4]
  outcome: inactive

## OCCCCCO
[1]
  outcome: inactive
[4]
  outcome: inactive

## CC(CCO)CCc1ccccc1 (stereo unspecified)
[1]
  outcome: inactive
[4]
  outcome: inactive

## c1cc(C(c2ccc(OCC3CO3)cc2)c2ccc(OCC3CO3)cc2)ccc1OCC1CO1 (stereo unspecified)
[1]
  outcome: inactive
[2]
  outcome: inactive
[3]
  outcome: inactive

## CC(C)=CCCC(C)CC=O (stereo unspecified)
[1]
  outcome: inactive
[4]
  outcome: inactive

## C[C@H]1C[C@@H]2[C@H]([C@@H](O)C[C@@]3(C)[C@H]2CC[C@]3(O)C(=O)CO)[C@@]2(C)C=CC(=O)C=C12
[1]
  outcome: inactive
[2]
  outcome: inactive
[3]
  outcome: inactive

## c1ccc2[nH]ccc2c1
[1]
  outcome: inactive
[4]
  outcome: inactive

## Clc1ccc(Cl)c(Cl)c1Cl
[1]
  outcome: inactive
[4]
  outcome: inactive

## CCCCCCCCCCCCSC
[1]
  outcome: inactive
[4]
  outcome: inactive

## C=CC(C)(O)CCC=C(C)CCC=C(C)C (stereo unspecified)
[1]
  outcome: inactive
[4]
  outcome: inactive

## COC(C(=O)O)c1ccccc1 (stereo unspecified)
[1]
  outcome: inactive
[4]
  outcome: inactive

## O=C1O[C@@H]2[C@@H](O)[C@H](O)O[C@@H]2[C@H]1O
[1]
  outcome: inactive
[4]
  outcome: inactive

## O=c1cc(-c2ccccc2)oc2cc(O)cc(O)c12
[1]
  outcome: inactive
[2]
  outcome: inactive
[3]
  outcome: inactive

## CCCCCCCCCOC(C)=O
[1]
  outcome: inactive
[4]
  outcome: inactive

## O=C(Nc1ccccc1)c1cc([N+](=O)[O-])ccc1Cl
[4]
  outcome: inactive

## CC(C)Oc1ccccc1O
[4]
  outcome: inactive

## C=CC(C)(CCC=C(C)C)OC=O (stereo unspecified)
[2]
  outcome: inactive
[4]
  outcome: inactive

## CC1(C)[C@H]2CC[C@]1(C)[C@H](O)C2
[2]
  outcome: inactive
[4]
  outcome: inactive
[3]
  outcome: inactive

## C=CCOC(=O)CCC1CCCCC1
[3]
  outcome: inactive

## O=C(O)CCSCCC(=O)O
[4]
  outcome: inactive

## Nc1ccc(S(=O)(=O)O)c(N)c1
[4]
  outcome: inactive
[3]
  outcome: inactive

## CCCCCOC(=O)CCC
[4]
  outcome: inactive
[3]
  outcome: inactive

## CC(C)(C)NC(N)=O
[4]
  outcome: inactive

## CN1[C@@H]2CC(OC(=O)[C@H](CO)c3ccccc3)C[C@H]1[C@@H]1O[C@@H]12 (stereo partly specified)
[4]
  outcome: inactive

## CCCC/C=C\CCCCCCCCCC=O
[2]
  outcome: inactive
[4]
  outcome: inactive
[3]
  outcome: inactive
